# Laboratory results taken from the supplement of paper PMC9023506.
# Counter-ions that a name gives are not always drawn.
# System: Danio rerio larvae (5 dpf)
# Test: habituation to 1-s acoustic pulses, difference vs DMSO (percentage points (treated minus DMSO)); higher = more of the behaviour than the DMSO vehicle control
# Settings: 10 µM; exposure time: 3 h pre-incubation + 3 h imaging
# Protocol: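 5-dpf wild-type zebrafish larvae were imaged in 96-well plates. They were treated with 190 Tocris FDA-approved drugs at 10 µM (1 µl/ml DMSO) for 3 h before and 3 h during imaging at 28.5 °C, 48 larvae per drug. Automated image analysis gave % time moving and optomotor responses. Values are drug group mean minus DMSO vehicle mean (n=844), in percentage points, for 10 behaviours.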
row,SMILES,habituation to 1-s acoustic pulses
1,CCCCCOC(=O)Nc1nc(=O)n([C@@H]2O[C@H](C)[C@@H](O)[C@H]2O)cc1F [Capecitabine],-3.26
2,COc1ccccc1OCC(O)CN1CCN(CC(=O)Nc2c(C)cccc2C)CC1 (stereo not given) [Ranolazine dihydrochloride],-4.45
3,COc1cc2nc(N3CCN(C(=O)C4COc5ccccc5O4)CC3)nc(N)c2cc1OC (stereo not given) [Doxazosin mesylate],-2.28
4,CC1CNc2c(cccc2S(=O)(=O)N[C@@H](CCCNC(=N)N)C(=O)N2CC[C@@H](C)C[C@@H]2C(=O)O)C1 (stereo not given in full) [Argatroban],-0.436
5,CN/C(=N\CCSCc1nc[nH]c1C)NC#N [Cimetidine],5.48
6,CCCN(CCc1cccs1)[C@H]1CCc2c(O)cccc2C1 [Rotigotine hydrochloride],-12.9
7,CS(=O)(=O)CCNCc1ccc(-c2ccc3ncnc(Nc4ccc(OCc5cccc(F)c5)c(Cl)c4)c3c2)o1 [Lapatinib],-1.43
8,O=C(O)CCCc1ccccc1 [Sodium 4-Phenylbutyrate],-4.19
9,Cc1cccc(CN2CCN(C(c3ccccc3)c3ccc(Cl)cc3)CC2)c1 (stereo not given) [Meclizine dihydrochloride],-10.1
10,CN1CCC[C@@H]1CCO[C@](C)(c1ccccc1)c1ccc(Cl)cc1 [Clemastine fumarate],-5.08
11,CC(C)c1nc(CN(C)C(=O)N[C@H](C(=O)N[C@@H](Cc2ccccc2)C[C@H](O)[C@H](Cc2ccccc2)NC(=O)OCc2cncs2)C(C)C)cs1 [Ritonavir],-0.262
12,CC1=Nc2ccc(Cl)cc2S(=O)(=O)N1 [Diazoxide],9.12
13,Nc1nc(Cl)nc2c1ncn2[C@@H]1O[C@H](CO)[C@@H](O)[C@@H]1F [Clofarabine],-0.305
14,N#Cc1ccc(C(c2ccc(C#N)cc2)n2cncn2)cc1 [Letrozole],2.44
15,CC(C)N(CCCCOCC(=O)NS(C)(=O)=O)c1cnc(-c2ccccc2)c(-c2ccccc2)n1 [Selexipag],-0.45
16,NS(=O)(=O)Cc1noc2ccccc12 [Zonisamide],-0.0674
17,CC(C)[C@H]1CC[C@H](C(=O)N[C@H](Cc2ccccc2)C(=O)O)CC1 [Nateglinide],0.774
18,CC/C(=C(\c1ccccc1)c1ccc(OCCN(C)C)cc1)c1ccccc1 [Tamoxifen citrate],-6.99
19,CCOC(=O)[C@H](CCc1ccccc1)N[C@@H](C)C(=O)N1[C@H](C(=O)O)C[C@@H]2CCC[C@@H]21 [Ramipril],-1.94
20,CC(C)CN(C[C@@H](O)[C@H](Cc1ccccc1)NC(=O)O[C@H]1CO[C@H]2OCC[C@H]21)S(=O)(=O)c1ccc(N)cc1 [Darunavir],-1.13

row,SMILES,habituation to 1-s acoustic pulses
1,NS(=O)(=O)c1cc(C(=O)O)c(NCc2ccco2)cc1Cl [Furosemide],1.08
2,CN[C@H]1CC[C@@H](c2ccc(Cl)c(Cl)c2)c2ccccc21 [Sertraline hydrochloride],-2.9
3,Cn1nnc2c(C(N)=O)ncn2c1=O [Temozolomide],4.01
4,C=CC(=O)N1CCC[C@@H](n2nc(-c3ccc(Oc4ccccc4)cc3)c3c(N)ncnc32)C1 [Ibrutinib],-7.68
5,O=C(NCC1CCCCN1)c1cc(OCC(F)(F)F)ccc1OCC(F)(F)F (stereo not given) [Flecainide acetate],-2.35
6,CC(C)n1c(/C=C/C(O)CC(O)CC(=O)O)c(-c2ccc(F)cc2)c2ccccc21 (stereo not given) [Fluvastatin sodium],4.04
7,C[C@H]1O[C@H](O[C@H]2[C@H](O)[C@@H](O)[C@@H](O[C@H]3[C@H](O)[C@@H](O)C(O)O[C@@H]3CO)O[C@@H]2CO)[C@H](O)[C@@H](O)[C@@H]1N[C@H]1C=C(CO)[C@@H](O)[C@H](O)[C@H]1O (stereo not given in full) [Acarbose],3.26
8,O=c1[nH]c(=O)n([C@H]2C[C@H](O)[C@@H](CO)O2)cc1C(F)(F)F [Trifluorothymidine],4.64
9,OCCN(CCO)c1nc(N2CCCCC2)c2nc(N(CCO)CCO)nc(N3CCCCC3)c2n1 [Dipyridamole],0.822
10,O=C(Nc1c(Cl)cncc1Cl)c1ccc(OC(F)F)c(OCC2CC2)c1 [Roflumilast],-1.13
11,CN(C)CC/C=C1/c2ccccc2COc2ccc(CC(=O)O)cc21 [Olopatadine hydrochloride],0.997
12,CN1CC(=O)N2[C@H](c3ccc4c(c3)OCO4)c3[nH]c4ccccc4c3C[C@@H]2C1=O [Tadalafil],-1.05
13,COc1c(C)c2c(c(O)c1C/C=C(\C)CCC(=O)O)C(=O)OC2 [Mycophenolic acid],1.78
14,COc1ccc(Cl)cc1C(=O)NCCc1ccc(S(=O)(=O)NC(=O)NC2CCCCC2)cc1 [Glibenclamide],-1.87
15,Cc1cccc(C)c1OCC(C)N (stereo not given) [Mexiletine hydrochloride],5.97
16,CC(C)(C#N)c1cc(Cn2cncn2)cc(C(C)(C)C#N)c1 [Anastrozole],6.34
17,O=C(O)c1cc(/N=N/c2ccc(S(=O)(=O)Nc3ccccn3)cc2)ccc1O [Sulfasalazine],0.389
18,CN1CCC[C@@H]1Cc1c[nH]c2ccc(CCS(=O)(=O)c3ccccc3)cc12 [Eletriptan hydrobromide],10.1
19,CN(C)CCc1c[nH]c2ccc(C[C@H]3COC(=O)N3)cc12 [Zolmitriptan],-1.85
20,CC(C)(C(=O)O)c1ccc(C(O)CCCN2CCC(C(O)(c3ccccc3)c3ccccc3)CC2)cc1 (stereo not given) [Fexofenadine hydrochloride],0.783
